Glyco luc inh: blocks N-linked glycosylation in D54 reporter cells. reporter increase, % at 12.5 µM. 360,000 compounds, 0.23% hits. D54 ERlucT glycosylation luciferase reporter, 24 h; percent of 100 nM tunicamycin response;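 active = mean luciferase reporter signal, scaled so untreated is 0 and the glycosylation-blocking control 100, at or above a set limit in every replicate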;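 also: luciferase carries N-glycosylation sites so blocking glycosylation raises the light; 0% = median of neutral control wells and 100% = median of 100 nM tunicamycin wells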
DENV2 CPE: DENV2-induced cell death inhibition. DENV2-infected cells, cytopathic effect rescue, plate reader. CPE inhibition, % at 9.99 µM. 350,000 compounds, 1.7% hits. AID 651640; in the data active = CPE inhibition above about 20%, passing the limit was not always enough; tested in BHK-21 cells;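 also: 0% = median of neutral control wells and 100% = median of positive control wells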
PglD DTNB: inhibitors of Campylobacter jejuni PglD acetyltransferase; inhibition, % at 12.5 µM; purified PglD enzyme, DTNB colorimetric CoA detection; 360,000 compounds, 0.098% hits; in the data active = inhibition above about 16%, passing the limit was not always enough
Rtt109 Vps75: C. albicans Rtt109 histone acetyltransferase inhibition. Q5AAJ8. purified Rtt109/Vps75, ThioGlo CoA-SH fluorescence, 4 h. inhibition, % at 34.9 µM. 330,000 compounds, 0.16% hits. AID 540336;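 active = inhibition of at least 50% in every replicate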
Target sequence (Q5AAJ8 whole entry, looked up): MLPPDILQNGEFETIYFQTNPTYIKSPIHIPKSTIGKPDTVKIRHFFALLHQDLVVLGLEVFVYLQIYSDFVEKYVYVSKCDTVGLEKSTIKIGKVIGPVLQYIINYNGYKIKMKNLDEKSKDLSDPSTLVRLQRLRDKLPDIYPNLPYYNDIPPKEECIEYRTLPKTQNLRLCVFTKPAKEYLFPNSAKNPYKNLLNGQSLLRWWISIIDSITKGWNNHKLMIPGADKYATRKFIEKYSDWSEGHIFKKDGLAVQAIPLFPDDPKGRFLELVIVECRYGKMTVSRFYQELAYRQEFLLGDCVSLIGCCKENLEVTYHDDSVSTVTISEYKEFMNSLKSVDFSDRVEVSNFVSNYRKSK
An asterisk follows results filed as active; ? = inconclusive; . = not tested or not shown; ! = not confirmed by another sample. The entries come from a sample that favours hits as a whole.

SMILES | Glyco luc inh | DENV2 CPE | PglD DTNB | Rtt109 Vps75
CCS(=O)(=O)N[C@H]1CC[C@@H](CC(=O)Nc2ccc(-c3ccccc3)cc2)O[C@@H]1CO | . | 2 | 7 | .
O=C(Nc1ccc(F)cc1)N1CCCCN2[C@H](CO)[C@H](c3ccc(C#CC4CC4)cc3)[C@@H]2C1 | . | ? | -3 | .
Cc1ccc(C2=NC(C)(C)N=C2SCC(=O)Nc2ccc(Cl)cc2)cc1 | 6 | . | -2 | 99*
C[C@H]1CCCCO[C@H](CN(C)CC2CC2)[C@@H](C)CN([C@@H](C)CO)C(=O)c2cc(NC(=O)Nc3ccc4c(c3)OCO4)ccc2O1 | . | 9 | -1 | .
Cc1cccc(N2CCN(C(=O)c3nn(C)c4c3CS(=O)(=O)c3ccccc3-4)CC2)c1C | 3 | 36* | 5 | 6
COc1ccc(S(=O)(=O)Nc2ccc3c(c2)C(=O)N([C@H](C)CO)C[C@H](C)[C@@H](CN(C)Cc2ccc(Cl)c(Cl)c2)OCCCC[C@@H](C)O3)cc1 | . | -1 | . | .
COc1ccc2c3c(n(C)c2c1)[C@@H](CO)NCC31CCN(S(=O)(=O)c2cccc(C)c2)CC1 | . | 39* | . | .
COc1ccc(C(=O)/C=C/c2ccc(O)cc2)cc1 | 6 | 0 | 2 | -5
COCC(=O)Nc1ccc2c(c1)C(=O)N(C)C[C@@H](OC)[C@@H](C)CN[C@H](C)CO2 | . | . | 41 | .
CS(=O)(=O)N1C[C@H](O)COC[C@H]2O[C@@H](CC(=O)NCc3ccc(-c4ccccc4)cc3)CC[C@@H]21 | . | 79* | 1 | .
O=C(C[C@H]1CC[C@H]2NC[C@H](O)COC[C@@H]2O1)NCc1ccc2c(c1)OCO2 | . | 1 | -1 | .
Cc1ccccc1-c1ccc([C@H]2[C@H]3CN(C(=O)Nc4ccccc4)CCCCN3[C@H]2CO)cc1 | . | -9 | -2 | .
O=C(NCC1CC1)[C@@H]1[C@@H](CO)[C@@H]2Cn3c(cccc3=O)[C@H]1N2CCc1ccccc1 | . | 0 | 1 | .
COCC(=O)N[C@@H]1CC[C@@H](CC(=O)N2CCCCC2)O[C@@H]1CO | . | ? | -1 | .
C[C@@H]1CCCCO[C@H](CN(C)Cc2ccc(C(F)(F)F)cc2)[C@@H](C)CN([C@@H](C)CO)C(=O)c2cc(NC(=O)CCC(F)(F)F)ccc2O1 | . | 21* | 1 | .
O=C(Nc1ccccc1F)N1CC(=O)N2[C@H](CO)[C@@H](c3ccc(C#Cc4ccc(F)cc4)cc3)[C@@H]2C1 | . | 22* | . | .
CCNC(=O)C[C@@H]1CC[C@@H]2[C@@H](COc3ccc(NC(=O)Nc4ccccc4OC)cc3C(=O)N2C)O1 | . | 7 | -1 | .
CCOC(=O)Nc1ccc(S(=O)(=O)N2CCOCC2)cc1 | -1 | . | -2 | 5
Cc1cc(C(=O)Nc2ccc(C(=O)O)cc2)c(C)o1 | 0 | 6 | 13 | 0
COc1cccc(CNC(=O)[C@@H]2CCCN2C(=O)[C@H]2CCCCN2C(=O)c2ccc(Cl)cc2)c1 | . | 78* | . | .
C[C@@H]1CCCCO[C@@H](CN(C)Cc2ccccc2)[C@H](C)CN([C@@H](C)CO)C(=O)c2cc(NC(=O)NC3CCCCC3)ccc2O1 | . | 24* | 1 | .
C[C@@H]1CCCCO[C@@H](CN(C)Cc2ccccc2)[C@@H](C)CN([C@@H](C)CO)C(=O)c2cc(NC(=O)Nc3cccc4ccccc34)ccc2O1 | . | -24 | 1 | .
CC(C)(C)c1ccc(C(=O)NNC(=O)c2cccc(Br)c2)cc1 | 203* | . | . | -1
Cc1ccccc1S(=O)(=O)N1CC(=O)N2[C@H](C1)[C@@H](c1ccc(C#CC3CC3)cc1)[C@@H]2CO | . | 17 | . | .
C[C@@H]1CN([C@@H](C)CO)C(=O)c2cc(NS(=O)(=O)c3ccccc3)ccc2O[C@@H](C)CCCCO[C@@H]1CN(C)Cc1ccncc1 | . | 49* | 6 | .
SMILES | Glyco luc inh | DENV2 CPE | PglD DTNB | Rtt109 Vps75
N#C[C@@H]1[C@H](c2ccccc2-c2cccc(F)c2)[C@H](CO)N1C(=O)C1CCCC1 | . | 37* | . | .
C/C=C/c1ccc([C@H]2[C@@H](CO)N(C(=O)NCCC)[C@H]2CN(C)C(=O)CC)cc1 | . | -9 | . | .
C[C@H]1CN([C@@H](C)CO)C(=O)c2cccc(NC(=O)C3CCCCC3)c2O[C@H]1CN(C)Cc1ccc2c(c1)OCO2 | . | 23* | 0 | .
COc1cc(/C=C(\C#N)c2nc3ccccc3s2)ccc1OCC(=O)Nc1ccccc1 | 71* | . | . | -1
COCC(=O)Nc1ccc2c(c1)C(=O)N(C)C[C@H](OC)[C@@H](C)CN(C)[C@@H](C)CO2 | . | 3 | 7 | .
CCn1c2ccccc2c2cc(NC(=O)COC(=O)c3cc(OC)c(OC)cc3OC)ccc21 | 3 | 41* | 3 | 9
C[C@@H]1CN([C@H](C)CO)S(=O)(=O)c2ccc(/C=C/c3ccccc3)cc2O[C@H]1CN(C)C(=O)c1ccncc1 | . | 8 | -2 | .
O=C(Nc1cc(F)ccc1F)N[C@@H]1CC[C@@H](CCn2cc(C3CC3)nn2)O[C@H]1CO | . | -2 | 3 | .
Cc1ccc(S(=O)(=O)N(c2nc(NC(C)C)nc(NC(C)C)n2)n2cnnc2)cc1 | 3 | 24* | 4 | 5
C[C@@H]1CN([C@H](C)CO)C(=O)c2cccc(NC(=O)C3CC3)c2O[C@H]1CN(C)S(=O)(=O)c1cccs1 | . | 34* | -1 | .
CCCC#Cc1ccc([C@@H]2[C@@H](CO)N3CCCCN(Cc4cncnc4)C[C@@H]23)cc1 | . | 26* | 3 | .
C[C@@H]1CN([C@@H](C)CO)C(=O)c2cccc(NC(=O)Nc3cccc4ccccc34)c2O[C@H]1CN(C)CC1CC1 | . | 5 | 2 | .
COc1cccc(NC(=O)N[C@H]2C=C[C@H](CC(=O)NCc3ccccn3)O[C@H]2CO)c1 | . | 29* | . | .
COc1ccc(S(=O)(=O)Nc2ccc3c(c2)C(=O)N([C@@H](C)CO)C[C@H](C)[C@H](CN(C)Cc2ccncc2)O3)cc1 | . | 2 | 6 | .
C[C@@H]1CN([C@@H](C)CO)C(=O)c2cccc(NC(=O)c3cnccn3)c2O[C@@H]1CN(C)Cc1ccc(C(F)(F)F)cc1 | . | 22* | 0 | .
CCCCOCCCNC(=O)C[C@@H]1C[C@@]2(C(=O)OCC)CCCC=C2N(CCc2ccc(OC)c(OC)c2)C1=O | . | 28* | . | .
COc1ccc(C(=O)NCCOc2cccc(Oc3ccccc3)c2)cc1OC | 0 | 48* | 1 | -2
CCCNC(=O)[C@H]1[C@H](CO)[C@H]2Cn3c(ccc(/C=C/c4ccccc4)c3=O)[C@H]2N1CC | . | 7 | 6 | .
COC(=O)c1ccc(C)c(NS(=O)(=O)c2ccc(OC)cc2)c1 | 16 | 1 | 7 | -9
O=C(C1=C[C@H](c2ccc3c(c2)OCO3)C[C@H](OCCCCO)O1)N1CCN(Cc2ccc3c(c2)OCO3)CC1 | -2 | 44* | 1 | 2
O=C(CN1CCOCC1)N1CCCCN2[C@H](CO)[C@H](c3ccc(C#Cc4ccccc4F)cc3)[C@H]2C1 | . | 0 | 2 | .
C[C@@H]1CN([C@@H](C)CO)S(=O)(=O)c2ccc(C#C[C@@H](C)O)cc2O[C@H]1CN(C)CC1CCCC1 | . | 21* | -2 | .
CO[C@@H]1CN(C)C(=O)c2ccc(NC(=O)Nc3ccc(F)cc3)cc2OC[C@H](C)NC[C@@H]1C | . | 36* | 5 | .
Cc1ccc(NC(=O)c2cc(S(=O)(=O)N(C)C)ccc2N2CCCC2)cc1F | 90* | -5 | 0 | 15
CC(=O)NC[C@H]1[C@@H](c2ccc(C3=CCCCC3)cc2)[C@@H](CO)N1C(=O)NC(C)C | . | 55* | -2 | .

Source: PubChem
